Screening data (PubChem BioAssay)
Mtb betalactam: beta-lactam sensitization of Mtb H37Rv. M. tuberculosis H37Rv growth with meropenem, percent inhibition. inhibition, % at 25 µM. actives 0.27% (n = 330,000); call rule not given here;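 further: growth measured after seven days incubation then overnight dye step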
GDH-TPI counter: counter-screen for M. tuberculosis FBA inhibitors: GDH-TPI coupled enzymes | GDH-TPI coupled enzyme counterscreen, NADH absorbance | inhibition, % at 4.8 µM | actives 1.2% (n = 360,000); in the data active means inhibition above about 30%
Mtb FBA inh: inhibitors of M. tuberculosis fructose-bisphosphate aldolase | P9WQA3 | purified M. tuberculosis FBA, fluorescence read-out | inhibition, % at 1 µM | actives 2.3% (n = 360,000); in the data active means inhibition above about 27%
Rv3671c protease: Rv3671c (M. tuberculosis) protease inhibition. actives 0.048% (n = 320,000). inhibition, % at 5.96 µM. P9WHR9. AID 2606; in the data active means inhibition above about 38%;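 further: extracellular domain of Rv3671c used as enzyme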
Mtb UGM inh: Mtb UDP-galactopyranose mutase inhibition | actives 0.06% (n = 320,000) | P9WIQ1 | purified UGM, fluorescence polarization probe displacement | inhibition, % at 10 µM; in the data active means inhibition above about 10%, passing the limit was not always enough; inconclusive means no clear call, values can overlap the other calls
Target sequence (P9WIQ1 whole entry, looked up): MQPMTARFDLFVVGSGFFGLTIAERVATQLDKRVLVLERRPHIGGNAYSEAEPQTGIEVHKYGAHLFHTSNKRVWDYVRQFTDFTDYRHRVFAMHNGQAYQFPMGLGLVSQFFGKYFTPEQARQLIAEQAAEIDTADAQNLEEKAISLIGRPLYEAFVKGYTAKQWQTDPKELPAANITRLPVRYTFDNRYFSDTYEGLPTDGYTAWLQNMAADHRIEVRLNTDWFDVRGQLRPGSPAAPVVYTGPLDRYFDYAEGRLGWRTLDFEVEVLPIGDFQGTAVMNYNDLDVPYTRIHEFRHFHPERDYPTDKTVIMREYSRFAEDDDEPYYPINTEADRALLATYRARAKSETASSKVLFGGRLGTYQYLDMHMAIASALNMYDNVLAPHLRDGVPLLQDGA
Large screens that a line does not name were inactive. Hits are enriched below; roughly 3.5% of the tested compounds scored in any of these assays.

CC(Sc1nnc(C2CC2)n1N)C(=O)NC1CCCCC1C (configuration not stated)	none
COc1ccc(/C=N/Nc2nnc(-c3ccccc3)c(=O)[nH]2)cc1	GDH-TPI counter 35
CCS(=O)(=O)c1nc(S(=O)(=O)c2ccc(C)cc2)c(NCCCN2CCCC2=O)s1	none
O=C(OCC(=O)N1CCOCC1)c1ccc(Cl)cc1[N+](=O)[O-]	none
CSc1nc(NCC(C)O)c2c3c(sc2n1)CN(C)CC3 (configuration not stated)	Mtb FBA inh 113
N#C/C(=C\c1ccc(Cl)cc1)c1nc2ncccc2[nH]1	GDH-TPI counter 39
NC(=O)c1ccc(NC(=O)COC(=O)CCC2CCCCC2)cc1	none
N#C/C(=C/c1cccs1)c1nc2ccccc2[nH]1	none
Cn1c(=NN=Cc2ccccc2OCCO)sc2ccccc21	GDH-TPI counter 31.9 (no result: Mtb betalactam, Rv3671c protease, Mtb UGM inh)
O=C(Nc1ccc2nc(-c3ccc(Br)o3)[nH]c2c1)c1cccs1	GDH-TPI counter 32
COc1ccc2nc(C)c(C(N)=O)cc2c1	none
COc1cc(OC)cc(C(=O)NCC(=O)OCc2cc(=O)oc3cc(OC)ccc23)c1	none
CCOc1cccc(-c2c(C(=O)N/N=C/c3sccc3C)nnn2-c2nonc2N)c1	GDH-TPI counter 32.2
CC(=O)Nc1nc(C)c(CCCOc2ccc([N+](=O)[O-])cc2)c(=O)[nH]1	none
N#Cc1c(-c2ccc(Cl)cc2)c2c([nH]c1=O)-c1ccccc1OC2	Mtb FBA inh 184
COc1ccc(C(=O)N/N=C/c2ccc(SC)cc2)cc1	GDH-TPI counter 46
CSc1ccc(/C=N/NC(=O)c2ccccc2Cl)cc1	GDH-TPI counter 72
COCCNC(=O)c1cc2c(=O)n3cccc(C)c3nc2n(Cc2ccncc2)c1=N	Mtb FBA inh active
Cn1c(/C=N/NC(=O)c2ccccc2)nc2ccccc21	GDH-TPI counter 47
CNC(=O)/C(C#N)=C/c1ccc(OCCOc2ccccc2)cc1	GDH-TPI counter 40 (no result: Rv3671c protease)
C=CCC1(CC=C)CCCN1C(=O)C1CCC(=O)N(CCc2ccccc2)C1 (configuration not stated)	Mtb betalactam inconclusive
O=C1OCCN1C(=O)[C@H]1[C@H](c2ccc(Cl)cc2)C(c2ccc(F)cc2)=NN1c1ccc(Br)cc1	GDH-TPI counter 30.9, Mtb FBA inh 55.1 (no result: Mtb betalactam, Rv3671c protease, Mtb UGM inh)
CCC(=O)Nc1ccc2oc(-c3cccc(C)c3)nc2c1	Mtb FBA inh 139.2
CCOC(=O)C1CCCN(c2oc(-c3ccc(OC)cc3)nc2C#N)C1 (configuration not stated)	Mtb FBA inh 132
C/C(N)=C(/C#N)C(=O)COC(=O)c1ccccc1O	none
FC(F)(F)c1cc(-c2cccs2)nc2ncnn12	Mtb FBA inh active
Cc1occc1C(=O)NC(C)C1CCCO1 (configuration not stated)	Mtb FBA inh 33
Brc1ccc(-c2nnc(-c3cccnc3)o2)cc1	none
CCc1ccc(S(=O)(=O)Nc2ccc(-c3nc4cccnc4s3)cc2)s1	GDH-TPI counter 45, Mtb FBA inh active
Cc1ccc(SCCC(=O)Nc2ccc(Br)c(C)c2)cc1	none
Cc1occc1C(=O)N/N=C/c1ccc(N(C)C)cc1	GDH-TPI counter 81
Nc1ccc(-c2nc3c(Cl)cc(N)cc3[nH]2)cc1	GDH-TPI counter 45, Mtb FBA inh 197
Cc1ccc(-c2csc3ncnc(SCc4ccc(C(=O)O)cc4)c23)cc1	none
O=C(Nc1cccc(O)c1)c1c(O)c2ccccc2[nH]c1=O	none
Cc1nc(-c2cccc(NC(=O)c3cccs3)c2)cs1	none
COc1ccc(-c2cc(C(=O)NCCCN3CCCC3=O)c3ccccc3n2)cc1	Mtb FBA inh 69
Cc1cc(NC(=O)CSc2ncnc3c2cnn3-c2cccc(Cl)c2)no1	none
COCCN1CCn2c(nc3cc(NC(=O)c4cccs4)ccc32)C1	none
O=C(NCc1ccccn1)c1ccc(Cl)c(S(=O)(=O)N2CCOCC2)c1	none
CCOC(=O)C(=CNc1ncccc1C)C(=O)OCC	GDH-TPI counter 38
O=C(CC12CC3CC(CC(C3)C1)C2)NCC(=O)OCc1cc(=O)oc2ccc3ccccc3c12	Mtb FBA inh 36.0
CN(CCO)S(=O)(=O)c1ccc2c(c1)C(=NNC(N)=O)c1cc(S(=O)(=O)N(C)CCO)ccc1-2	GDH-TPI counter 56
CCCc1cc(=O)oc2cc(OCC(=O)NCCN3CCOCC3)c(Cl)cc12	GDH-TPI counter 32.7 (no result: Mtb betalactam, Rv3671c protease, Mtb UGM inh)
Cc1cc(C(=O)NCc2ccc(S(N)(=O)=O)cc2)cs1	none
CCOc1ccc2nc(N(CCN(CC)CC)C(=O)c3cccc([N+](=O)[O-])c3)sc2c1	none
O=C(O)c1ccc(N=Nc2c(O)[nH]c3ccccc23)cc1	GDH-TPI counter 35
COCCN1C(=O)N(c2cccc(C)c2)C(=O)C1CC(=O)Nc1ccc(OC)cc1 (configuration not stated)	none
Cc1ccc(N/C=C(\C#N)c2ccc(OCCCF)cc2)cc1	GDH-TPI counter 40.8
O=C(NCCc1ccccc1)c1nc2nc(-c3cccs3)cc(C(F)(F)F)n2n1	GDH-TPI counter 31.4, Mtb FBA inh active
C(=Nc1cccc2c(N=Cc3ccco3)cccc12)c1ccco1	Mtb FBA inh 62
COc1ccccc1CC(=O)Nc1ccon1	none
COC(=O)Cn1c(=NC(=O)C2COc3ccccc3O2)sc2cc(S(N)(=O)=O)ccc21 (configuration not stated)	none
O=C(COC(=O)c1nc(-c2ccccc2)n(-c2cccc(C(F)(F)F)c2)n1)NCc1cccs1	none
Cc1ccc(C(=O)Nc2cccc(C(F)(F)F)c2)cc1Nc1ncnc2nc[nH]c12	none
CCC1(OC(=O)CN)C(=O)OCc2c1cc1n(c2=O)Cc2cc3ccccc3nc2-1 (configuration not stated)	Mtb FBA inh active
CCOC(=O)c1oc2nc(C(C)C)c3c(c2c1N)CCC3	Mtb FBA inh 124
O=c1[nH]c2ccccc2c(O)c1-c1ccccc1	none
CCOC(=O)COc1nc(-c2ccc(Cl)cc2)cc(-c2ccco2)c1C#N	none (no result: Mtb betalactam)
COc1ccc(-c2nc(C#N)c(N3CCOCC3)o2)cc1OC	Mtb FBA inh active
COC(=O)C1CCN(Cc2cc(=O)oc3cc(OC)ccc23)CC1	none
CSc1nnc(-c2ccc(S(=O)(=O)N3CCOCC3)cc2)n1C	none
CCCCCCSc1ccc([C@H]2N[C@@](Cc3ccccc3)(C(=O)OC)[C@H]3C(=O)N(C)C(=O)[C@@H]23)cc1OC	none
O=C(C1CC1)N1CCN(c2ccc(O)cc2)CC1	none
CCN(CC)CCCNc1nc(SC)nc2sc3c(c12)CCN(C)C3	none (no result: GDH-TPI counter, Mtb FBA inh)
COc1cc(/C=C2\SC(=O)NC2=O)ccc1Oc1ccc([N+](=O)[O-])cn1	GDH-TPI counter 36
CN(C)c1ccc(/C=N/NC(=O)CNC(=O)c2ccncc2)cc1	GDH-TPI counter 32.8
COc1ccc2c(COC(=O)CNS(=O)(=O)c3ccccc3)cc(=O)oc2c1	Mtb FBA inh 118.6
